Source: PubChem BioAssay (NCI)
Compounds without any hit were thinned out: in the full panel of roughly 83,000, 20% have a hit.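 Single-concentration screen, 48 h exposure, 96-well plates. Endpoint: percent growth. Below 10 = active.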 Activity calls are given as the source filed them.

The compounds below were run on MDA-MB-231 breast (assay: NCI-60 one-dose screen, 48 h (100 = growth as untreated, 0 = no growth, -100 = all killed)). Settings: 10 µM unless noted.

| SMILES | growth |
| --- | --- |
| Cc1ccc2c(n1)C(=O)C(Cl)=C(Nc1cccc(C(C)C)c1)C2=O | 45.8% (inactive) |
| Cn1cc(-c2cc(N)n3nc(-c4cn(C)c5ccc(F)cc45)cc3n2)c2cc(F)ccc21 | 3.73% (active) |
| Cn1c(SCC(=O)c2cccs2)nc2ccccc2c1=O | 88.2% (inactive) |
| CCCC(=O)NC(c1ccc(N(CC)CC)cc1)c1cc(C)c2cccnc2c1O (centres undefined) | 43.9% (inactive) |
| COC(=O)C1CCCN(S(=O)(=O)/N=C2\NC(=O)NC2=C(Cl)Cl)C1 (centres undefined) | 102% (inactive) |
| O=C(N/N=C/c1ccc([N+](=O)[O-])s1)c1[nH]c2ccc(Br)cc2c1-c1ccccc1 | -24.1% (active) |
| C=C1CC[C@H]2[C@@](C)(CCC3OC(c4ccc(OCc5cn(C6CC(OC(C)=O)C(OC(C)=O)C(COC(C)=O)O6)nn5)cc4)OC[C@]32C)[C@@H]1/C=C/C1=CCOC1=O (some centres undefined) | 77.9% (inactive) |
| COc1ccc([C@@H]2c3[nH]c4ccccc4c3CC3C(=O)N(C4CCN(Cc5c(F)cccc5F)CC4)CC(=O)N32)c(OC)c1 (some centres undefined) | 62.3% [5.26 µM] (inactive) |
| O=C(N/N=C/c1ccc(Br)s1)c1[nH]c2ccc(Br)cc2c1-c1ccccc1 | 4.67% (active) |
| O=C1c2c(c3c4cccnc4[nH]c3c3ccc4ccccc4c23)C(=O)N1CCO | 78.8% (inactive) |
| Nc1c(C(=O)Nc2ccc(C(F)(F)F)cc2)sc2nc(-c3cnccn3)cc(-c3cccs3)c12 | 66.2% (inactive) |
| CSc1ccc2c(c1)N(C(=O)/C(C#N)=C/c1c[nH]c3ccccc13)c1ccccc1S2 | 53.2% (inactive) |
| Cc1cc(C(=O)Nc2sc3c(c2C(N)=O)CCC(=O)C3)ccc1OCCN1CCCCC1 | 101% (inactive) |
| CN(C)c1ccc(/C=c2\sc3nc4ccccc4n3c2=O)cc1 | 91.2% (inactive) |
| CN(C)c1ccc(/C=C2\Cc3c(F)ccc(Br)c3C2=O)cc1 | 90.8% (inactive) |
| CN1CCN(Cc2ccc(NC(=O)c3cncc(C#Cc4cnc5ccc(N6CCSCC6)nn45)c3)cc2C(F)(F)F)CC1 | -38.4% (active) |
| COc1cc(/C=C/C(=O)c2ccc(C)cc2)ccc1Oc1nc(NCCO)nc(N2CCOCC2)n1 | 67.7% (inactive) |
| O=C(CSc1nnc(-c2ccc3nc(-c4ccc(Cl)cc4)[nH]c3c2)o1)Nc1ccc(C(=O)/C=C/c2ccc(Cl)cc2)cc1 | 90.6% (inactive) |
| C#Cc1nc(C2=C(C)C(=N\O)/C(=N/O)C2)cs1 | 61.4% (inactive) |
| CCOc1ccc2nc(NC(=O)c3ccc(C(F)(F)F)cc3)sc2c1 | 106% (inactive) |

| SMILES | growth |
| --- | --- |
| CC(O)C(NC(=O)C1CCCN1C(=O)CNC(=O)C1CC(=O)NCC(=O)NC(Cc2c[nH]c3ccccc23)C(=O)NC(Cc2ccc(O)cc2)C(=O)NCC(=O)NC(CO)C(=O)NC(CCC(N)=O)C(=O)NC(Cc2c[nH]c3ccccc23)C(=O)N1)C(=O)NCC(=O)NC(CCC(N)=O)C(=O)NC(CCCNC(=N)N)C(=O)NC(CC(=O)O)C(=O)O (centres undefined) | 98.6% (inactive) |
| CC1=C(C)C(=O)C(Nc2ccccc2)=C(Cl)C1=O | 15.4% (inactive) |
| CO/N=C1\CCc2c(sc(NC(=O)c3cccc(C(F)(F)F)c3)c2C(N)=O)C1 | 37.7% (inactive) |
| COc1ccc(CNS(=O)(=O)/N=C2\NC(=O)NC2=C(Cl)Cl)cc1 | 22.1% (inactive) |
| NS(=O)(=O)c1cccc(Nc2nc(SCC(=O)c3ccc([N+](=O)[O-])cc3)nc3ccccc23)c1 | 55.6% (inactive) |
| Cn1ccnc1C(=O)/C=C/c1ccc(NC(=O)Nc2ccccc2)cc1 | -2.86% (active) |
| CCOC(=O)c1sc(N)c(C(=O)OCC)c1C | 37.4% (inactive) |
| CN(C)S(=O)(=O)c1oc(-c2ccccc2)nc1C#N | 52.2% (inactive) |
| O=C1Nc2cc(Cl)ccc2/C1=C\c1ccc(OCc2ccc(Br)cc2F)cc1 | -2.27% (active) |
| COc1cc(/C=C/C(=O)c2cc(OC)c(OC)c(OC)c2)ccc1OCc1ccccc1 | 47.7% (inactive) |
| NC(=O)c1cc(-c2ccc3ncnc(N4CCc5cc(F)c(Cl)cc54)c3c2)cnc1N | 34.5% (inactive) |
| COc1ccc(NC2=C(Cl)C(=O)C(C)=C(C)C2=O)cc1OC | 44.9% (inactive) |
| Cn1ccnc1C(=O)/C=C/c1ccc(NC(=O)Nc2ccc(F)cc2)cc1 | 28.8% (inactive) |
| O=C(CCN1C(=O)/C(=C/c2ccccc2)SC1=S)N1CCOCC1 | 75.9% (inactive) |
| Cc1ccc(CNS(=O)(=O)/N=C2\NC(=O)NC2=C(Cl)Cl)cc1 | 40.3% (inactive) |
| N#Cc1c(-c2ccc(Cl)cc2)nc(SCc2ccc(F)cc2)nc1N1CCNCC1 | 16.2% (inactive) |
| Clc1ccc(-c2cn3cc(Cc4ccc(Cl)c(Cl)c4)sc3n2)cc1 | 72.7% (inactive) |
| COc1ccc(/C=N/NC(=O)c2[nH]c3ccc(Br)cc3c2-c2ccccc2)o1 | -5.34% (active) |
| O=C(Nc1nc2ccc(O)cc2s1)c1cccc(C(F)(F)F)c1 | 90.7% (inactive) |
